Screens as filed in PubChem BioAssay.
Many of the other results were omitted from the sample, so hits are more common in it than they were.
Mito fusion act = inhibitors of mitochondrial division or activators of mitochondrial fusion; S. cerevisiae fusion-defective mutant growth rescue, CellTiterGlo 48 h; Potency, µM (titrated, usually from 46.1 µM), for the others: at the top dose growth rescue (activation), most hits filed as activators; 0.23% of 320,000 active; AID 485298; note: potency is the fitted concentration of half-maximal effect; % of control where 0% means no effect; nearly all actives have a fitted effect of over 45% in size
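Yeast fusion mutant, YPEG (non-fermentable carbon), compound, 48 h at 37C non-permissive; CellTiterGlo added, 10 min RT, luminescence read. Rescued growth = division inhibition.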
RGS4 inh = human RGS4 inhibition. Transcreener GDP fluorescence polarization, RGS4-accelerated GTP hydrolysis. Potency, µM (titrated, usually from 114 µM), for the others: at the top dose activity change, negative = inhibition, usual class: inhibitors. 0.039% of 390,000 active. P49798; note: potency is the fitted concentration of half-maximal effect; % is set by controls: 0 for no effect and ±100 for the full control effect; nearly all actives have a fitted effect of over 75% in size
Target sequence (P49798 whole entry, looked up): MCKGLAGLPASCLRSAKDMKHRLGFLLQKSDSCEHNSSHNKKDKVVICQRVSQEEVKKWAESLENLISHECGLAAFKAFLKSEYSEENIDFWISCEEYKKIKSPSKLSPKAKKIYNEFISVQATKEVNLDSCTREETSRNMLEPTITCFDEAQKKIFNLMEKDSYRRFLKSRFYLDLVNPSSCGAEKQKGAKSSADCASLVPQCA
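MLSMR compounds (23 nl, pin-transferred) preincubated 10 min at room temperature with a 500nM (2x) first reagent, then RGS4 at 900nM (2x) plus Transcreener GDP mix added; fluorescence polarization (620/688 nm) read before and after 90 min at 30 °C.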
IDH1 R132H inh = human IDH1 R132H inhibition | O75874 | IDH1-R132H enzyme, NADPH consumption, diaphorase/resazurin fluorescence | Potency, µM (series often up to 76.6 µM), for inactives: at the top dose activity change, negative = inhibition, usual class: inhibitors | 0.093% of 390,000 active; note: potency is the fitted concentration of half-maximal effect; % is set by controls: 0 for no effect and ±100 for the full control effect; nearly all actives have a fitted effect of over 65% in size
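IDH1-R132H (0.5 ug/mL dispensed) in pH 7.5 Tris buffer was preincubated 30 min with compound, then given a substrate mix of 0.016 mM NADPH and 2 mM alpha-KG for 80 min at room temperature; remaining NADPH was read by diaphorase/resazurin fluorescence.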
ClpP mod = qHTS Assay for Activators of ClpP; purified B. subtilis ClpP, FRET peptide cleavage, 20 min; Potency, µM (titrated, usually from 57.5 µM), inactives show top-dose activity change, negative = active; 1.9% of 340,000 active; AID 651965, 2013; active = well fitted falling curve with a large enough effect; inconclusive = small, poorly fitted or top-dose-only effect; inactive = no such curve, though single readings can be large or run the other way; note: potency is the fitted concentration of half-maximal effect; the source files actives as falling curves though it sought activators and does not explain the sign; nearly all actives have a fitted effect of over 65% in size
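Purified B. subtilis ClpP, 10 microg/mL final in Tris/HCl pH8 with KCl, BSA, glycerol and Tween-20, cleaved an Abz/nitrotyrosine-quenched decapeptide. Fluorescence (ex 320, em 430) was read at 0 and 20 min at room temperature. Delta was normalized to 5.8 microM ADEP and DMSO/no-enzyme controls.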
LDHA inh = inhibitors of human lactate dehydrogenase A; 0.15% of 480,000 active; activity change, % (values are at about 110 or 230 µM); P00338; purified LDHA, NADH/diaphorase-resazurin fluorescence; active compounds read low; AID 1347041; in the data active = activity change below about -30%; inconclusive = mostly about -25% to -30%;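 note: plate controls were DMSO wells for no effect and wells without enzyme for full effect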
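Remaining NADH was detected by diaphorase (0.133 mg/mL) converting 37 µM resazurin to fluorescent resorufin, read at 0 and 20 minutes. The preceding 5-minute room-temperature reaction used 2 nM LDHA, 0.2 mM sodium pyruvate and 0.06 mM NADH at pH 7.4.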
S-ASM inh = human S-ASM enzyme inhibition | 0.006% of 340,000 active | P17405 | placental ASM, HMU-PC fluorogenic substrate, 60 min | AID 504937 | Potency, µM (titrated, usually from 57.5 µM), without a hit: top-dose activity change, negative = inhibition, hits mostly inhibitors; note: potency is the fitted concentration of half-maximal effect
Target sequence (P17405 47-631 limits assumed): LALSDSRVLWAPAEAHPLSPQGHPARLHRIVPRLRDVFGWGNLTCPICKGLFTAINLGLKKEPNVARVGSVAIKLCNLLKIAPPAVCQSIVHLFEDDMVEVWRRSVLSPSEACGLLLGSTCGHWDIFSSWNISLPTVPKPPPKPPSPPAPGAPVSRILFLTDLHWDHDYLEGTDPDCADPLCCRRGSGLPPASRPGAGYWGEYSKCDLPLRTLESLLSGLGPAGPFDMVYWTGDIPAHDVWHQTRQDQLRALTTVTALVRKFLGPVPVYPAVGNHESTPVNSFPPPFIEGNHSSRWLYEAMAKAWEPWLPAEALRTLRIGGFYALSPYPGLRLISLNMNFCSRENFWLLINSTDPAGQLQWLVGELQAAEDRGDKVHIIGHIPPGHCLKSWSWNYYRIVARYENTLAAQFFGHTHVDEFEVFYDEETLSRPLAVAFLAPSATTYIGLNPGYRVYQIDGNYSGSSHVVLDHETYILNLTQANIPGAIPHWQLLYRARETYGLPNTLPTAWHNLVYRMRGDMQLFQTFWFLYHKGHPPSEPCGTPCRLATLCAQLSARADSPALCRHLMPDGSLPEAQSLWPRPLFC
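Human placenta-derived ASM preincubated with compound 10 min at room temperature, then reacted with 9 uM (final) fluorogenic HMU-PC substrate for 60 min at 37 C. Stop solution raises pH to 10; fluorescence read at Ex 386/Em 447 nm.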
Numbers without * were called inactive; i = inactive; ? = inconclusive; nt = no result given; ! = repeats disagree; [ ] = another dose, or the depositor's remark. Unless noted, calls come from the whole dose curve; as a rule, active = well fitted curve in the direction sought with a large enough effect; inconclusive = small, poorly fitted or top-dose-only effect, or another doubt; inactive = no such curve, though single readings can be large; an effect the other way counts as inactive or inconclusive.

SMILES | Mito fusion act | RGS4 inh | IDH1 R132H inh | ClpP mod | LDHA inh | S-ASM inh
CC(=O)Oc1ccc(-c2ccc(C(=O)NC34CC5CC(CC(C5)C3)C4)cc2)cc1 | nt | nt | nt | nt | -1 | nt
CCOC(=O)c1c(-c2ccc(Cl)cc2)cn2ccccc12 | -1% | -33% | 3% | 32µM* | -4 | 75%
Cc1cc(=O)n2c(n1)NC(Nc1ccc(F)cc1)=NC2c1cccs1 (stereo not given) | nt | nt | nt | nt | -37* | nt
Cc1noc2ncnc(Oc3cc(Cl)ccc3Cl)c12 | -5% | 31% | -9% | -2% | -7 | -6%
Cc1ccc(N2C(N)=NC(N)=NC23CCCC3)c(C)c1 | -5% | 10% | 4% | 28µM* | -2 | 6%
Cc1ccc(CNc2ccc3c(c2)ncn3C)cc1 | -7% | -24% | 3% | 25µM* | 20 | 2%
O=S(=O)(Nc1nc(SCc2ccc(Cl)cc2)n[nH]1)c1ccc(F)cc1 | 29% | -42% | 0% | 18µM* | 0 | -2%
c1coc(-c2nc3ccccn3c2Nc2ccc3c(c2)OCCO3)c1 | nt | -10% | -12% | 4% | -2 | nt
COc1ccc(NC(=O)CN(C)C(=O)CCCc2nc3ccccc3c(=O)[nH]2)cc1 | -2% | -10% | 1% | 1% | -3 | 4%
CCn1ccc(C(=O)N2CCN(c3ccccc3OC)CC2)n1 | nt | nt | nt | nt | -22 | nt
Cc1ccc2occ(C3CC(=O)Nc4c3c(C)nn4-c3ccc(=O)[nH]n3)c(=O)c2c1 (stereo not given) | nt | nt | nt | nt | 7 | nt
Cc1csc(NC(=O)c2cc(-c3ccco3)nc3ccccc23)n1 | -4% | 2% | 3% | -15% | 0 | -2%
COc1ccc(-c2csc(-n3ncc(C(=O)O)c3C(F)(F)F)n2)cc1 | 28% | 11% | -12% | -10% | -12 | 0%
CCC(=O)Nc1ccc(OCc2cc(=O)n3cccc(C)c3n2)cc1 | nt | nt | nt | nt | 0 | nt
CN(C)c1oc(-c2ccc(OCc3ccccc3)cc2)nc1C#N | 20% | -21% | 3% | 13µM* | -1 | -3%
CCCCCn1c(=O)[nH]c2cc(C(=O)NCCN3CCOCC3)ccc2c1=O | nt | -9% | 6% | 28µM* | 9 | 405%
Cc1cc(NC(=O)C2CC2)sc1C(=O)NC(C)c1ccccc1 (stereo not given) | nt | nt | nt | nt | -9 | nt
CC(=O)OCC(=O)C1(O)CCC2C3CCC4=CC(=O)C=CC4(C)C3(F)C(O)CC21C (stereo not given) | nt | 5% | 4% | 1% | 0 | -4%
N#Cc1c(N)n(CCNC(=O)c2ccc(Cl)cc2)c2nc3ccccc3nc12 | -2% | -14%[11.4 µM] | 0% | 3.2µM* | 10 | i
CC(C)(C)C(=O)Nc1cccc(NC(=O)C2CCN(c3nc4ccccc4o3)CC2)c1 | nt | nt | nt | nt | 5 | nt
S=C1Cc2ccccc2N1 | -29% | ? | 37µM* | -1% | 6 | -8%
CCONC(=O)NC(c1ccc(OC)cc1)C(C)C (stereo not given) | nt | nt | nt | nt | -5 | nt
Cc1nc2nc(-c3ccco3)[nH]n2c(=O)c1Cc1ccccc1 | -3% | 0% | 2% | 28µM* | -7 | 2%
CCn1nc(NC(=O)c2ccccn2)c2cc3cccc(C)c3nc21 | -3% | 17%[11.4 µM] | 6% | 32µM* | -9 | 127%
Cc1[nH]nc2c1C1(CCN(Cc3ccccc3)CC1)C(C#N)=C(N)O2 | -2% | 9%[11.4 µM] | -6% | -17% | 0 | 31%
SMILES | Mito fusion act | RGS4 inh | IDH1 R132H inh | ClpP mod | LDHA inh | S-ASM inh
COc1ccc(-c2ccn[nH]2)cc1 | nt | nt | nt | nt | -24 | nt
Cc1c(-c2ccccc2)n(C)c2ccccc12 | nt | nt | nt | nt | -24 | nt
O=C(NCc1cccc(F)c1)c1ccccc1NC(=O)c1nsc2ccccc12 | nt | 2% | 7% | 28µM* | -6 | nt
COc1ccc2oc(=O)c(C(=O)NCc3cccnc3)cc2c1 | -3% | 0% | 7% | 28µM* | -3 | 346%
CC(=O)c1ccc(N2CCN(c3ncccn3)CC2)cc1 | 25µM* | 9% | 7% | nt | -6 | 0%
Cc1cccc(NC(=O)c2ccc(C(=O)c3ccccc3)o2)c1 | 2% | 15% | 17% | 22µM* | -1 | 2%
COC(=O)c1sccc1NC(=O)CCC1CCCCC1 | 21% | -14%[56.9 µM] | 5% | 0% | 1 | -7%
O=C(O)/C=C\C(=O)Nc1ccccc1C(=O)N1CCN(c2ccc(Cl)cc2)CC1 | 0% | -1% | 0% | 20µM* | -5 | 0%
COc1ccc(Br)cc1CN1CCN(Cc2c[nH]c3ccccc23)CC1 | -68% | -26% | 9% | 0% | -17 | -4%
CNC(=O)CSC12CC3CC(CC(C3)C1)C2 | nt | nt | nt | nt | 1 | nt
CCOC(=O)N1CCc2c(sc3c2C(=O)NC(c2ccccc2)N3)C1 (stereo not given) | 2% | -16% | -1% | 28µM* | 20 | 210%
CCc1n[nH]c2c1C(=O)CC(C)(C)C2 | 1% | -4% | 5% | 25µM* | -1 | 8%
CN1CCN(CCCNC(=O)Cn2c(-c3cccs3)cc3cc(Cl)ccc32)CC1 | nt | -1% | -13% | 32µM* | -3 | nt
O=C(Nc1ccccc1-c1nc2ccccc2[nH]1)c1ccc(S(=O)(=O)N2CCCCC2)cc1 | -2% | 18% | -1% | ? | -6 | -2%
CC(C)NC(=O)CCCc1cn(C)c2ccccc12 | 3% | 16% | 1% | 32µM* | -4 | 3%
Cc1cn(C(=O)c2ccccc2)c(=S)n1-c1ccc(Br)cc1 | 16µM* | 12% | 3% | ? | 2 | -17%
CCOC(=O)CC1(CC(=O)OCC)NC(=O)c2c(C)sc(C(=O)OCC)c2N1 | 6% | -7% | 4% | 35µM* | -7 | 31%
COC(=O)c1cc(OC)c(OC)cc1NC(=O)CCC1CCCC1 | 11% | 37% | 12% | 32µM* | -3 | -18%
CCOc1cccc(C(=O)Nc2cccc3ccc(C)nc23)c1 | nt | nt | nt | nt | 1 | nt
CCCOc1ccc(/C=C(/C#N)c2nc3ccccc3[nH]2)c(OCCC)c1 | nt | nt | nt | nt | 14 | nt
COC(=O)[C@]1(Cc2ccccc2)N[C@H](c2ccc(-c3ccccc3)cc2)[C@@H]2C(=O)N(C)C(=O)[C@@H]21 | ? | -3% | 21% | -22% | -9 | -13%
COc1ccccc1N1CCN(c2nc(C)nc3c2oc2ccccc23)CC1 | 12% | 6% | -1% | 32µM* | 8 | -15%
COc1ccc(C2/C(=C(\O)c3ccc(C)cc3)C(=O)C(=O)N2CCCO)cc1 (stereo not given) | nt | nt | nt | nt | -17 | nt
CCN(CC)S(=O)(=O)c1cc(-c2n[nH]c(=O)c3ccccc23)ccc1C | nt | nt | nt | nt | -33* | nt
O=[N+]([O-])c1cn(-c2nc(-c3ccco3)cc(C(F)(F)F)n2)cn1 | -1% | 7% | -3% | -4% | -9 | 5%
O=C(c1ccc2c(c1)OCO2)C1CCCN(Cc2cccn2-c2cccnc2)C1 (stereo not given) | 3% | 6% | 19% | 35µM* | -6 | -2%
